POLK inh: inhibitors of human DNA polymerase kappa; 0.53% of 400,000 active; Q9UBT6; Potency, µM (series often up to 107 µM), without a hit: at the top dose activity, negative = inhibition, actives largely listed as inhibitors; purified Pol kappa, fluorescent DNA synthesis assay, 10 min; AID 588579; further: on the % scale 0 is the no-effect control and ±100 the full control effect
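Inhibition of 10 nM Pol kappa is measured by a fluorescent read-out at 0 and 10 min following addition of 50 nM substrate (final), with a 15-min room-temperature compound preincubation.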
WRN helicase inh: WRN helicase (human) inhibition | Q14191 | WRN helicase unwinding, fluorescent forked duplex, kinetic | Potency, µM (doses to about 114 µM), for inactives: top-dose activity change, negative = inhibition, actives largely listed as inhibitors | 0.46% of 360,000 active | AID 651768; further: on the % scale 0 is the no-effect control and ±100 the full control effect; nearly all actives have a fitted effect of over 55% in size
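Primary qHTS, 1536-well format. 20 nM WRN + compound, 15 min RT; start with 100 nM forked fluorophore/quencher duplex, 2 mM ATP (final); kinetic read ex 525/em 598 nm.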
Pol eta inh: inhibitors of human DNA polymerase eta | Q9Y253 | recombinant Pol eta, fluorescent DNA replication assay | Potency, µM (series often up to 114 µM), for inactives: top-dose activity change, negative = inhibition, most hits filed as inhibitors | 1.2% of 390,000 active | AID 588591; further: on the % scale 0 is the no-effect control and ±100 the full control effect
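Pol eta at 10 nM preincubated with compounds 15 min at room temperature; reaction started with fluorescent substrate (50 nM final) and read kinetically at 0 and 10 min.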
Pol beta inh: inhibitors of human DNA polymerase beta. Pol beta primer extension/strand displacement, fluorescence kinetic. AID 485314. 1.3% of 340,000 active. Potency, µM (doses to about 114 µM), without a hit: at the top dose activity change, negative = inhibition, most hits filed as inhibitors. P06746; further: on the % scale 0 is the no-effect control and ±100 the full control effect
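Reaction started by 50 nM substrate onto compound-treated Pol beta (10 nM, 15 min preincubation, room temperature); plates read at 0 min and 10 min. Normalized concentration-effect data fitted by four-parameter Hill equation.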
Pol iota inh: inhibitors of human DNA polymerase iota; Potency, µM (doses to about 115 µM), without a hit: at the top dose activity, negative = inhibition, most hits filed as inhibitors; Q9UNA4; 1% of 390,000 active; Pol iota fluorescent replication assay, 10 min
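Fluorescent replication assay read twice, at 0 min and 10 min after adding 50 nM (final) substrate. Enzyme (10 nM) and compounds were first incubated 15 min at room temperature; enzyme-free buffer wells were negative controls.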
FEN1 inhibitor: inhibitors of human flap endonuclease 1. 0.35% of 390,000 active. Recombinant FEN1 flap cleavage, fluorescence, 15 min. Potency, µM (doses to about 114 µM), without a hit: at the top dose activity change, negative = inhibition, usual class: inhibitors. P39748; further: on the % scale 0 is the no-effect control and ±100 the full control effect; nearly all actives have a fitted effect of over 65% in size
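In this screen, 50 nM flap DNA substrate was added to 10 nM FEN1 pretreated with compound for 15 min at room temperature; cleavage was followed with reads at 0 and 15 min, and Hill fitting gave concentration–response parameters.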
* hit, by the source's call; [ ] = dose if it differs, or a comment. Compounds with a hit are over-represented: about 2.4% of the library has one in this group of screens. The call rests on the fitted dose curve; in most records, active means well fitted curve in the direction sought with a large enough effect; inconclusive means small, poorly fitted or top-dose-only effect, or another doubt; inactive means no such curve, though single readings can be large; an effect the other way counts as inactive or inconclusive. Potency means the concentration at half of the fitted maximal effect.

CCNC(=O)c1ccc(CSc2ccc(Cl)cc2)cc1 was read as POLK inh 4.0%, WRN helicase inh 0.7%, Pol eta inh -2.4%, Pol beta inh 18.6%, Pol iota inh 79.4µM* and FEN1 inhibitor -0.3%.
Screening CCS(=O)(=O)C1=NN2C(=N)/C(=C\c3ccc(OC(=O)c4ccco4)c(OC)c3)C(=O)N=C2S1 returned POLK inh -29.7%, WRN helicase inh -25.7%, Pol eta inh 79.4µM*, Pol beta inh -25.2%, Pol iota inh inconclusive and FEN1 inhibitor -7.5%.
`COc1ccc(/C=C2\COc3ccccc3C2=O)cc1OC` gave POLK inh -5.8%, WRN helicase inh -11.9%[11.6 µM], Pol eta inh inconclusive, Pol beta inh 7.1%, Pol iota inh 25.1µM* and FEN1 inhibitor 4.1%.
For O=C(CN(Cc1ccco1)C(=O)CNS(=O)(=O)c1ccc(Cl)cc1)NCc1ccco1 the results were POLK inh 2.3%, WRN helicase inh -2.6%[57.1 µM], Pol eta inh -16.2%, Pol beta inh 44.1%, Pol iota inh -5.3% and FEN1 inhibitor 2.2%.
`Cc1ccc(NC(=O)CSc2nc3nc(C)cc(C)c3c(=O)[nH]2)cc1` gave POLK inh -1.2%, WRN helicase inh -15.3%, Pol eta inh inconclusive, Pol beta inh 44.7µM*, Pol iota inh 1.2% and FEN1 inhibitor 3.2%.
COc1cc(NC(=O)C2CCN(S(=O)(=O)c3c(C)noc3/C=C/c3cccs3)CC2)cc(OC)c1 was read as POLK inh -29.7%, Pol eta inh -9.7%, Pol beta inh 17.8%, Pol iota inh inconclusive and FEN1 inhibitor inconclusive.
`CCOC(=O)C(CC)Sc1ncnc2sc3c(c12)CCCC3` (configuration not stated) gave POLK inh -20.4%, Pol eta inh -4.4%, Pol beta inh inconclusive, Pol iota inh -0.9% and FEN1 inhibitor -18.1%.
Nc1n[nH]c(=S)n1/N=C1/C(=O)Nc2ccccc21 was read as POLK inh -21.9%, WRN helicase inh -31.5%[57.1 µM], Pol eta inh 6.5%, Pol beta inh inconclusive, Pol iota inh -6.3% and FEN1 inhibitor 89.1µM*.
For CCCCCCCCCCCCCCCC(=O)OCC(O)C1OC(=O)C(O)=C1O (configuration not stated) the results were POLK inh 14.1µM*.
For COc1cc(Cl)c(CC(=O)NO)cc1OC the results were POLK inh 16.0%, Pol iota inh 23.7% and FEN1 inhibitor -3.0%.
Cc1cc2c(c(=O)o1)C(c1ccc([N+](=O)[O-])o1)C(C#N)=C(N)O2 (configuration not stated) was read as POLK inh 79.4µM*, WRN helicase inh inconclusive, Pol eta inh -3.5%, Pol beta inh inconclusive, Pol iota inh 20µM* and FEN1 inhibitor inconclusive.
O=C([C@@H]1CC=C[C@@H]2CCN(C3CC3)C(=O)[C@@H]21)N1CCOCC1 was read as POLK inh 5.2%, Pol iota inh 43.7% and FEN1 inhibitor 20.2%.
Screening Cc1[nH]c(=O)nc(SCc2cccc(Cl)c2)c1C#N returned POLK inh -19.9%, WRN helicase inh inconclusive, Pol eta inh -7.6%, Pol beta inh 70.8µM*, Pol iota inh 24.3% and FEN1 inhibitor -22.5%.
For Nc1cc([N+](=O)[O-])ccc1N1C(=O)CCCC1=O the results were POLK inh -19.6%, WRN helicase inh -12.1%, Pol eta inh 8.8%, Pol beta inh 39.8µM*, Pol iota inh inconclusive and FEN1 inhibitor -0.2%.
`Cc1ccc(-c2nn(-c3ccc(F)cc3F)c3c2cnc2ccc(F)cc23)cc1` gave POLK inh -7.4%[60.1 µM], Pol eta inh -6.5%, Pol beta inh -0.5%, Pol iota inh -3.6% and FEN1 inhibitor 22.3%.
For COc1cc(/C=C2\C(=O)N(c3ccc(S(N)(=O)=O)cc3)N=C2C)ccc1OC(=O)c1ccco1 the results were POLK inh 0.9%, WRN helicase inh -16.0%[11.6 µM], Pol eta inh -13.1%, Pol beta inh inconclusive, Pol iota inh 2.51µM* and FEN1 inhibitor -16.5%.

High-throughput results from PubChem.
